Screening data: PubChem BioAssay, National Center for Advancing Translational Sciences (NCATS)
Abeta rescue: restores growth of yeast expressing A-beta42 peptide; yeast expressing A-beta42, growth rescue, OD600, 48 h; response scale: 0% DMSO, 100% iron-clioquinol control; Potency, µM (highest dose often 46.1 µM), hits mostly activators; 410,000 compounds, 0.063% hits; also: nearly all actives have a fitted effect of over 55% in size
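Growth rescue measured by 600 nm absorbance after 48 h yeast culture at 30 C with compound. Values normalized between DMSO and an equimolar ferric chloride plus clioquinol control.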
TSG101-PTAP inh: blocks PTAP/TSG101 interaction to inhibit HIV-1 budding; AID 493005; Potency, µM (titrated, usually from 115 µM), actives largely listed as inhibitors; 340,000 tested, under 10 active; Q99816; Fluorescence polarization, FITC-PTAP peptide / Tsg101 binding; active = well fitted inhibition curve with a large enough effect in the main read-out, with a control signal flat, not every such curve was filed as active; inconclusive = small, poorly fitted or top-dose-only effect, or effect the other way, or a change in a side signal; inactive = no such curve, though single readings can be large or run the other way
Target sequence (Q99816 whole entry, looked up): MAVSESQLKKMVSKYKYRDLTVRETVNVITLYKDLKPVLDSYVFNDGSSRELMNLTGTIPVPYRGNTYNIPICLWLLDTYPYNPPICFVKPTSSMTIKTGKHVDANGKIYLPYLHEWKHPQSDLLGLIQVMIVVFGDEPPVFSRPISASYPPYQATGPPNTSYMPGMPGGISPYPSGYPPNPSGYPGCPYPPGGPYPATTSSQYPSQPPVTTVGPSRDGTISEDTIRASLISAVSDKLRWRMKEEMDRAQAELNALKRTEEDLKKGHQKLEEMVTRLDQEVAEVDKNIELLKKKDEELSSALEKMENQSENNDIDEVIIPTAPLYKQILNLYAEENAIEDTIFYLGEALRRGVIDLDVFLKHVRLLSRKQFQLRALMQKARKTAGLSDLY
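Compounds were pin-transferred onto Tsg101 binding domain (10 uM final) in HEPES pH 7.5 buffer, then FITC-PTAP peptide was added at 50 nM final. After 20 min at RT, polarization reported peptide displacement across a qHTS concentration series.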
TDP43 rescue: rescues yeast growth from TDP-43 toxicity; TDP-43 expressing yeast growth rescue, BacTiter-Glo, 24 h; Potency, µM (doses to about 46.1 µM), actives largely listed as activators; 410,000 compounds, 1.8% hits; AID 652104; also: nearly all actives have a fitted effect of over 50% in size
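Cell-based yeast growth screen: TDP-43 expression induced in galactose, inoculum OD600=0.02 after raffinose pregrowth to mid-log. Read-out BacTiter-Glo luminescence at 24 hr, 30 deg C; inhibition of toxicity seen as signal increase.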
aSyn yeast inh: rescues yeast growth from alpha-synuclein toxicity. Yeast expressing alpha-synuclein, growth rescue, BacTiter-Glo, 24 h. Potency, µM (top dose mostly 46.1 µM), most hits filed as activators. 370,000 compounds, 0.14% hits. AID 652106; also: nearly all actives have a fitted effect of over 65% in size
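Screening used galactose-induced yeast with toxic alpha-synuclein levels, exposed to compound for 24 hr at 30 deg C. Cell growth, read with BacTiter-Glo luminescence, gave the measured signal.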
FUS suppressor: FUS proteinopathy suppression in yeast. AID 1347120. Potency, µM (doses to about 76.6 µM), actives largely listed as activators. S. cerevisiae FUS-expressing, growth rescue, OD600, 24 h. 390,000 compounds, 0.24% hits; also: nearly all actives have a fitted effect of over 55% in size
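Cultures pregrown in 2.5% raffinose medium are shifted to minimal medium containing 2% galactose to express toxic FUS. Compounds are tested at several concentrations. After 24hr at 30C, growth is quantified at 600 nm absorbance.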
Large screens that a line does not name were inactive. An excerpt weighted towards active compounds, which were near 2.1% of everything screened. Unless noted, calls follow the shape of the dose curve; as a rule, active = well fitted curve in the direction sought with a large enough effect; inconclusive = small, poorly fitted or top-dose-only effect, or another doubt; inactive = no such curve, though single readings can be large; an effect the other way counts as inactive or inconclusive.

O=c1cc(COn2nnc3ccc(C(F)(F)F)cc32)nc2sccn12	TDP43 rescue 10µM
CCc1nc2ccc(C(=O)Nc3cc(-c4ccccc4)ccc3OC)cn2c1N(C)CCCc1ccccc1	TDP43 rescue 20µM, FUS suppressor inconclusive (no result: TSG101-PTAP inh)
COc1ccc(-n2c(C)nc3sc4c(c3c2=O)CCC4)cc1	TDP43 rescue 13µM
COc1ccccc1NC(=O)c1cc(S(=O)(=O)N2CCCCCC2)ccc1F	TDP43 rescue 11µM
Nc1ccc2c(c1)C=C/C2=C\c1ccccc1	none (no result: Abeta rescue, TSG101-PTAP inh, TDP43 rescue, FUS suppressor)
O=C1CCCCC1C(=O)c1cn(-c2ccc(Cl)c(Cl)c2)nn1 (configuration not stated)	none
C=C(C)Cn1c(=O)c2c(nc3n2CCCN3CCc2ccccc2)n(C)c1=O	none
CCCn1cc(S(=O)(=O)c2cccc(Cl)c2)c(=O)c2cc(F)c(N3CCCC3)cc21	none (no result: TSG101-PTAP inh, aSyn yeast inh)
O=C(CCc1ccccc1)NNc1cc(N2CCCCC2)nc(N2CCCCC2)n1	TDP43 rescue 3.16µM
C[C@H]1O[C@H](O[C@H]2[C@H](O[C@@H]3CC[C@@]4(C)C(CC[C@]5(C)C4CC=C4[C@@H]6CC(C)(C)CC[C@]6(C(=O)O[C@@H]6O[C@H](CO)[C@@H](O)[C@H](O)[C@H]6O)CC[C@]45C)C3(C)C)O[C@H](C(=O)O)[C@@H](O)[C@@H]2O)[C@@H](O)[C@@H](O)[C@@H]1O (some centres not stated)	FUS suppressor inconclusive
NC(=O)c1cc(S(=O)(=O)N2CCN(c3ccc(F)cc3)CC2)cs1	none (no result: TSG101-PTAP inh, aSyn yeast inh)
Cc1ccc(CNc2ccc(-c3nc(C(C)C)no3)cc2[N+](=O)[O-])cc1	none (no result: TSG101-PTAP inh, aSyn yeast inh)
CCN(CC)C(=O)CSc1nc(-c2ccccc2)cc(-c2ccc(OC)cc2)c1C#N	none (no result: TSG101-PTAP inh, aSyn yeast inh)
COc1cccc(CNc2ccccc2O)c1OCc1ccccc1F	FUS suppressor 20µM
COC(=O)/C=C1\S/C(=N\N=C\CC(=O)OC)NC1=O	Abeta rescue inconclusive, FUS suppressor 32µM
Clc1ccccc1/C=C/c1nc(-c2cccnc2)no1	TDP43 rescue 10µM
Cc1ccccc1-c1nc(-c2cccnc2)no1	TDP43 rescue 14.1µM
O=S(=O)(NCC(c1ccco1)N1CCc2ccccc21)c1ccccc1 (configuration not stated)	TDP43 rescue 22.4µM
CC1CCc2nc(NC(=O)Cc3cccs3)sc2C1 (configuration not stated)	TDP43 rescue 28µM
O=C(O)C1CCN(C(=O)c2ccccc2N2C(=O)[C@@H]3Cc4c([nH]c5ccccc45)C(c4cccc(Cl)c4)N3C2=O)CC1 (some centres not stated)	FUS suppressor 12.6µM
CN(C(=O)CCc1ccccc1F)C1CCCN(Cc2ccccc2F)C1 (configuration not stated)	TDP43 rescue 20µM
CC(C)(N[C@@H](Cc1ccccc1)C(=O)NCC(c1ccccc1)c1ccccc1)C(=O)NC1CCCCC1	none (no result: Abeta rescue, TSG101-PTAP inh, TDP43 rescue, aSyn yeast inh)
Cc1cccc(NC(=O)Cc2ccc(-c3ccccc3)cc2)n1	TDP43 rescue 11.2µM
N#Cc1nc(/C=C/c2ccc(F)cc2)oc1N1CCCCCC1	TDP43 rescue 11µM (no result: TSG101-PTAP inh, aSyn yeast inh)
Clc1ccc(C2Nc3cccc4cccc(c34)N2)c(Cl)c1	Abeta rescue inconclusive (no result: TDP43 rescue)
O=C(CC1N=C2c3ccccc3N=C(SCc3cccc(F)c3)N2C1=O)NCc1ccc2c(c1)OCO2 (configuration not stated)	FUS suppressor inconclusive (no result: TSG101-PTAP inh, aSyn yeast inh)
CC(C)C(=O)Nc1nc(-c2ccccc2)ns1	Abeta rescue inconclusive, TDP43 rescue 12.6µM
O=C(NCCNc1ccc([N+](=O)[O-])cc1C(F)(F)F)c1ccccc1F	TDP43 rescue 20µM
Cc1ccc(F)c(S(=O)(=O)NC(=O)C2(C)CCN2C(=O)C2(c3ccc(Cl)cc3)CCC2)c1 (configuration not stated)	TDP43 rescue inconclusive (no result: TSG101-PTAP inh)
CCc1cc(-c2onc(C)c2-c2cscn2)c(O)cc1OC	TDP43 rescue 17.8µM, aSyn yeast inh inconclusive
O=C(CSCc1ccc(F)cc1)N1CCN(c2ccc(Cl)cc2)CC1	TDP43 rescue 17.8µM, FUS suppressor inconclusive (no result: TSG101-PTAP inh, aSyn yeast inh)
CC(C)Oc1cc(F)ccc1-c1cc(C(=O)NCC2CCCCC2)[nH]n1	TDP43 rescue 18µM, FUS suppressor inconclusive (no result: TSG101-PTAP inh)
O=[N+]([O-])C1C(c2ccccc2)=NOC1c1ccccc1O (configuration not stated)	TDP43 rescue 17.8µM
O=C(CSc1nnc(-c2ccccn2)o1)Nc1ccccc1	none
CC(C)(C)c1ccc(-n2nc(C(N)=O)c(O)cc2=O)cc1	none
Cc1ccc(CNC(=O)CN2N=C(c3ccccc3)CCC2=O)cc1	none (no result: TSG101-PTAP inh, aSyn yeast inh)
CC1CCC2(CCC(=O)N2CCCO)CC1 (configuration not stated)	none (no result: Abeta rescue, TSG101-PTAP inh, TDP43 rescue, aSyn yeast inh)
